The panel holds about 83,000 compounds, 20% with a hit somewhere; the sample as a whole holds those more often.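 Assay: single dose, 48 h. Readout: percent growth (0 = no net growth; negative = cell death). Active: <10.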 Unmarked numbers belong to inactive results. Activity calls are given as the source filed them.
Legend:
Assay in all cases: NCI-60 one-dose screen, 48 h (100 = growth as untreated, 0 = no growth, -100 = all killed)
Conditions in all cases: 10 µM unless noted
NCI-H23 lung = tested on: NCI-H23 lung
NCI-H226 lung = tested on: NCI-H226 lung
NCI-H322M lung = tested on: NCI-H322M lung
HOP-62 NSCLC = tested on: HOP-62 NSCLC
NCI-H460 lung = tested on: NCI-H460 lung
HOP-92 NSCLC = tested on: HOP-92 NSCLC
NCI-H522 lung = tested on: NCI-H522 lung
A549/ATCC NSCLC = tested on: A549/ATCC NSCLC
786-0 renal = tested on: 786-0 renal
COLO 205 colon = tested on: COLO 205 colon
DU-145 prostate = tested on: DU-145 prostate
K-562 leukemia = tested on: K-562 leukemia
MALME-3M melanoma = tested on: MALME-3M melanoma
MDA-MB-231 breast = tested on: MDA-MB-231 breast
RXF 393 renal = tested on: RXF 393 renal
SF-268 CNS = tested on: SF-268 CNS
SF-295 CNS = tested on: SF-295 CNS
SF-539 CNS = tested on: SF-539 CNS
UACC-257 melanoma = tested on: UACC-257 melanoma
M14 melanoma = tested on: M14 melanoma

| SMILES | growth (NCI-H23 lung) | growth (NCI-H226 lung) | growth (NCI-H322M lung) | growth (HOP-62 NSCLC) | growth (NCI-H460 lung) | growth (HOP-92 NSCLC) | growth (NCI-H522 lung) | growth (A549/ATCC NSCLC) | growth (786-0 renal) | growth (COLO 205 colon) | growth (DU-145 prostate) | growth (K-562 leukemia) | growth (MALME-3M melanoma) | growth (MDA-MB-231 breast) | growth (RXF 393 renal) | growth (SF-268 CNS) | growth (SF-295 CNS) | growth (SF-539 CNS) | growth (UACC-257 melanoma) | growth (M14 melanoma) |
| --- | --- | --- | --- | --- | --- | --- | --- | --- | --- | --- | --- | --- | --- | --- | --- | --- | --- | --- | --- | --- |
| CCOC(=O)c1cnn(CC(O)CC)c1NC(=O)NCc1ccccc1C(F)(F)F (stereo not given) | 92.7% | 106% | 94.5% | 90.8% | 110% | 93.9% | 70.3% | 94.9% | 96% | 114% | 109% | 88.5% | 103% | 105% | 119% | 100% | 90.7% | 99.1% | 103% | 88.2% |
| C[C@@H]1CC[C@@H]2[C@@H]1[C@H](OC(=O)/C=C/c1ccccc1)[C@]1(c3ccccc3)C[C@@H](NC(=O)CO)[C@@]2(C)O1 | 97.7% | 88.8% | 98.2% | 96.8% | 105% | 65.5% | 82.3% | 95% | 101% | 99.7% | 107% | 84.4% | 98.6% | 96.9% | 83.2% | 93.6% | 93.8% | 97.9% | 93% | 105% |
| CN1CCN(c2ccc(/C=C/C(=O)c3ccc(O)cc3)cc2)CC1 | 93.9% | 97% | 101% | 97.7% | 101% | 74.8% | 88% | 97.7% | 98.8% | 113% | 93.2% | 90.1% | 99% | 94.8% | 95.3% | 95.8% | 95.1% | 91.9% | 96.1% | 95.8% |
| C=C1C(=O)O[C@H]2[C@H]1CC/C(COC(=O)NCCCCNC(=O)OC/C1=C/CC[C@@]3(C)O[C@H]3[C@H]3OC(=O)C(=C)[C@@H]3CC1)=C\CC[C@@]1(C)O[C@@H]21 | 38.3% | 53.2% | 98.5% | 73.8% | 102% | -32.8% (active) | -61.4% (active) | 94.9% | 22.7% | -43.4% (active) | 45.8% | 4.14% (active) | -39.3% (active) | 24% | -30.2% (active) | 48.7% | 99% | -23.6% (active) | 2.94% (active) | 11.5% |
| COc1ccc2c(c1)CC[C@@H]1[C@@H]2CC[C@]2(C)C3C(=CCC4C(=O)N(c5ccccc5)C(=O)C43)C[C@@H]12 (stereo not given in full) | 84.4% | 90.8% | 103% | 90.3% | 93.7% | 99.3% | 80.1% | 92.3% | 87.7% | 94.4% | 114% | 76.9% | 96.1% | 86.6% | 93.7% | 94.1% | 96.4% | 96.7% | 86.1% | 89.4% |
| OCc1cc(CN2CCCCC2)c(O)c2ncccc12 | 75.8% | 67.5% | 25.9% | 35.8% | 20.7% | 71.9% | 80.7% | 57.8% | 57.9% | 47% | 49.5% | 55.5% | 62.8% | 49.5% | 73.8% | 48.2% | 60.6% | 54% | 77.8% | 36.2% |
| CCNC(=O)Oc1ccc(/C(=C(/C)Cc2ccc(OC)cc2)c2ccc(OCCN(CC)CC)cc2)cc1 | 78.2% | 91.9% | 76.9% | 76.3% | 13.5% | 43.3% | 58.1% | 51.7% | 53.8% | -69.1% (active) | 77.3% | -45.2% (active) | -17.8% (active) | 45% | 49.7% | 67.1% | 40.8% | 74.5% | -56.3% (active) | -63.6% (active) |
